In the supplement of paper PMC3724861:
The entries come from a sample that favours hits as a whole. No count for the full screen is at hand. Unmarked numbers belong to inactive results.

test system: T1, Caupolican (Caup) homeodomain DNA-binding domain; test: PBM E-score (8-mer, recovered from the published 9-mer minima) (E-score (dimensionless, -0.5 to 0.5)); Drosophila protein; higher = stronger relative binding preference, active = 0.31 or more
T1 sequence: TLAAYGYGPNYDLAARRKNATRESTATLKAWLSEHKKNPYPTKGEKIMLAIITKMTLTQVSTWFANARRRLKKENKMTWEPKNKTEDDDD
Summary of the method: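 Caup's homeodomain DNA-binding domain (residues 214-303) was produced by in vitro transcription and translation and applied at 100 nM to custom-designed protein binding microarrays. Each value is an enrichment score giving relative binding preference for a short DNA word; higher means stronger. Published 9-mer scores were the minimum of their two constituent 8-mer scores, and the 8-mer values were recovered from those minima. A cutoff of 0.31 marks candidate binding sequences.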

| Sequence | PBM E-score |
| --- | --- |
| AAGAACAA | 0.259 |
| CGCTTGGA | -0.0438 |
| GAGTTATC | 0.0344 |
| CGAGTGAA | -0.00479 |
| CTCGACTC | -0.0783 |
| CTGTGTCA | 0.142 |
| AGCCCTTC | -0.22 |
| AGATCGGC | -0.152 |
| CTCATGGA | 0.0584 |
| ACGACAAT | 0.186 |
| ACCGGTTA | -0.00609 |
| AGATATCC | 0.0875 |
| AGTCCATG | 0.0703 |
| AAGTAGCG | -0.0607 |
| CCCTGCGG | -0.29 |
| AATATACT | 0.155 |
| ATATGTAA | 0.34 (active) |
| CAAGTAGG | -0.00819 |
| GCAACATA | 0.204 |
| CGTAGACA | 0.122 |
| GGCGACAA | 0.138 |
| CCCTGAGG | -0.185 |
| CTATGTTA | 0.294 |
| CTGTATTA | 0.159 |
| TCATGCAA | 0.146 |
| AACATGGC | 0.328 (active) |

| Sequence | PBM E-score |
| --- | --- |
| ATACATCA | 0.334 (active) |
| GCTTGTCA | 0.352 (active) |
| ACGACAAA | 0.194 |
| AGGCCCCC | -0.398 |
| GACAAACC | 0.0748 |
| CAGTGTTA | 0.24 |
| ATTCTCCG | -0.0182 |
| AAATGTCC | 0.126 |
| AAGATCGA | 0.0302 |
| ACATGCGT | 0.346 (active) |
| ACCAGGGC | -0.112 |
| GAAGTCAA | -0.0438 |
| ATTATGTA | 0.327 (active) |
| ATGAGTTC | 0.0362 |
| GCCCCTCA | -0.223 |
| AGTACCAA | 0.128 |
| ACGTGTAG | 0.321 (active) |
| CTCATGTC | 0.306 |
| CACATGAA | 0.226 |
| AAGTAAAG | -0.0403 |
| CTGTTACA | 0.33 (active) |
| AGCGACCA | -0.01 |
| ACGTTCCG | -0.0768 |
| CGACCGGC | -0.141 |
| CCAACACA | 0.17 |
| GTGTAAAC | 0.293 |

| Sequence | PBM E-score |
| --- | --- |
| AGATGTTG | 0.203 |
| ATGTCGAG | 0.274 |
| TGCGCCCA | -0.134 |
| GAGCTCTA | -0.0532 |
| AATTGTAA | 0.209 |
| GGATGTCA | 0.311 (active) |
| AAACATCT | 0.215 |
| AGTGGCCG | -0.226 |
| CTACTCAA | 0.116 |
| GTGATTCA | 0.0823 |
| AGTGTATC | 0.186 |
| CATCTGAC | 0.0423 |
| TCACAAGA | 0.131 |
| GATTACCA | 0.0721 |
| GCGTAACA | 0.221 |
| ACATGAGT | 0.305 |
| ACGTATTG | 0.151 |
| CGCAGCCG | -0.267 |
| GGGCTTTA | -0.186 |
| AGGCGTCG | -0.157 |
| CATCTTAG | 0.0142 |
| ACGACAGT | 0.094 |
| GCGTACGC | -0.112 |
| AAATAACT | 0.19 |
| TATGTCCA | 0.214 |
| ATGATGTG | 0.0894 |

| Sequence | PBM E-score |
| --- | --- |
| AGAACACG | 0.33 (active) |
| ATACATGG | 0.422 (active) |
| AGGAACGC | -0.132 |
| GACTTGTA | 0.38 (active) |
| AGCATGTC | 0.376 (active) |
| ATGTAGAA | 0.281 |
| TGGACACA | 0.199 |
| CCTGTCTA | 0.0989 |
| AGCTTCAC | -0.0515 |
| GCAGTCTA | 0.0232 |
| ACGAACAG | 0.137 |
| ATATAACA | 0.372 (active) |
| AACAACTG | 0.208 |
| AAGTACAT | 0.402 (active) |
| ATGACAAG | ≥ 0.378 (active) |
| GATGTACC | 0.366 (active) |
| AATCGTAA | 0.173 |
| GGGCGCAA | -0.179 |
| CTCGGACA | 0.086 |
| ATTCATGG | -0.039 |
| AACACGTT | 0.292 |
| GTCAACCA | 0.0944 |
| CAACAAGG | 0.338 (active) |
| TATGTCGA | 0.323 (active) |
| AGTGCGCC | -0.17 |
| AACTTACA | ≥ 0.344 (active) |

| Sequence | PBM E-score |
| --- | --- |
| ACGTGTTA | 0.33 (active) |
| ATCGCTTG | -0.0165 |
| ATGAATCG | 0.0391 |
| ACAGTACG | 0.0926 |
| GGTACATA | 0.282 |
| CATCATGA | 0.11 |
| CACTCTGA | 0.0251 |
| ACATGTCA | 0.461 (active) |
| ACACGATA | 0.322 (active) |
| CAGTACAC | 0.288 |
| TGTGTAAA | 0.318 (active) |
| TGTACACA | 0.407 (active) |
| GCGTGTGA | 0.0667 |
| ACAAACAA | 0.317 (active) |
| AACACGGC | 0.166 |
| ATGATGGA | 0.0619 |
| AACAAAAT | 0.209 |
| CGTGTACC | 0.35 (active) |
| CGAACGTC | -0.121 |
| GATACACA | 0.241 |
| CATAGTGA | 0.155 |
| CCATGCAC | -0.0759 |
| CAATGTAG | 0.182 |
| AAGTTCGC | -0.11 |
| CGACAACA | 0.342 (active) |
| ATTAACTC | 0.0863 |

| Sequence | PBM E-score |
| --- | --- |
| TAACAAGA | 0.298 |
| TAGCAAGA | 0.142 |
| CGATGTAA | 0.276 |
| CTCGTGAC | -0.0131 |
| AACAAGTG | 0.334 (active) |
| AAGCCCCA | -0.232 |
| GTGTCATA | 0.292 |
| ACGAACAT | 0.349 (active) |
| ACTAGTGA | 0.113 |
| GGTGTAAA | 0.24 |
| CACATGTA | 0.42 (active) |
| CGATCATA | 0.0822 |
| ATATCGTC | 0.107 |
| AGGATGAA | -0.102 |
| CTCTTGTA | 0.299 |
| TGCGATAA | 0.101 |
| ATGGTATC | 0.109 |
| ACAACCTC | 0.169 |
| CTGTTACC | 0.142 |
| GGATCGCA | 0.00822 |
| AAAAACAT | 0.296 |
| CAATACAC | 0.271 |
| AGGTAACT | 0.0502 |
| ACTTAATC | 0.0653 |
| CAAGAACA | 0.187 |
| CAGTGTAA | 0.218 |

| Sequence | PBM E-score |
| --- | --- |
| AACATCTT | 0.246 |
| AAAGTTGT | 0.17 |
| GTGTGTCA | ≥ 0.312 (active) |
| TACTTTAA | 0.115 |
| AGTACGTG | 0.0988 |
| ATGAGCGA | -0.0133 |
| CCATATCA | 0.0253 |
| CAGCTAGG | -0.046 |
| CGTTACAA | 0.289 |
| AACGTACA | ≥ 0.337 (active) |
| AATGTAAG | 0.214 |
| CTATTACA | 0.346 (active) |
| CGATATTC | -0.0778 |
| AGCCCAGC | -0.172 |
| ATGTTCAA | 0.327 (active) |
| AATACAAC | 0.305 |
| CATTACCA | 0.119 |
| CGCATTGA | -0.0262 |
| ATGAGCTC | -0.0796 |
| AATGACAT | 0.298 |
| AAAACATG | 0.419 (active) |
| AACACTAC | 0.222 |
| CCTTGTCG | 0.277 |
| AATTTGGA | 0.0747 |
| AATACATT | 0.225 |
| GTTCCCAA | -0.045 |

| Sequence | PBM E-score |
| --- | --- |
| ATTGTTTA | 0.186 |
| GCAAGAAC | 0.00872 |
| CATACATG | 0.44 (active) |
| ACACATGC | 0.236 |
| GAATTACA | 0.29 |
| ATCTTGTC | 0.308 |
| ATCAACAT | 0.371 (active) |
| AGGTCAAA | -0.0266 |
| ATGTCATC | 0.306 |
| AAGACATG | 0.381 (active) |
| ACAGTACT | 0.18 |
| AATGGATA | 0.0292 |
| CTTTAGTC | -0.0734 |
| ACGTTTGG | 0.0157 |
| CGTCATAA | 0.081 |
| AGGTGTTA | 0.207 |
| AGTACGGA | -0.0156 |
| ATGTTACC | 0.331 (active) |
| ATGTATTG | 0.344 (active) |
| ATGGCCCC | -0.175 |
| TTAAACAA | 0.23 |
| GACATGTA | 0.477 (active) |
| AGTACAGA | 0.138 |
| CCTGTATC | 0.125 |
| GTAGTATA | 0.219 |
| AAGTACAA | 0.327 (active) |

| Sequence | PBM E-score |
| --- | --- |
| GCAAGTGC | -0.0754 |
| ATTGTTCA | 0.184 |
| AATTAAGG | 0.0103 |
| TGTAACAA | 0.405 (active) |
| AAAAAAGA | -0.0444 |
| CGGATGGC | -0.0761 |
| ACACGTCG | 0.212 |
| GAAATAAA | 0.0685 |
| AGACATGC | 0.303 |
| CATGTATC | 0.408 (active) |
| AGCTTGTC | 0.261 |
| ACACGAAG | 0.174 |
| AACATAAG | 0.268 |
| CGCGTAGC | -0.153 |
| AACTTCAT | 0.108 |
| ACTGAGTC | -0.0541 |
| AAACGTGA | 0.0748 |
| ATAACATA | 0.356 (active) |
| ATTAGAGG | -0.11 |
| CAAACTGC | -0.0256 |
| CATGAAGG | 0.0126 |
